# Screening results as filed in PubChem.
# TRHR PAM: qHTS for Small Molecule Agonists and Allosteric Enhancers of Human TRH Receptor: Primary Screen for Enhancers | TRHR cells, fluo-8 calcium fluorescence, EC20 TRH enhancement | enhancement, % at 2 µM | Thyrotropin-releasing hormone receptor (Homo sapiens), P34981 | 360,000 tested, 0.66% active; in the data active = enhancement above about 30%; note: 0% is about no effect
#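 TRHR-expressing cells loaded with fluo-8 calcium dye were read kinetically (ex 480/em 530) during compound addition, then stimulated with an EC20 of TRH (10 nM final). Enhancement of the Gq-mediated intracellular calcium response was scored.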
# TRHR agonist: qHTS for Small Molecule Agonists and Allosteric Enhancers of Human TRH Receptor: Primary Screen for Agonists | 360,000 tested, 0.18% active | TRHR cells, calcium flux fluo-8, FDSS agonist mode | Thyrotropin-releasing hormone receptor (Homo sapiens), P34981 | activation, % at 2 µM; note: 0% is about no effect
#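 TRHR-expressing cells loaded with fluo-8 calcium dye; 23 nL library compound pin-transferred, kinetic FDSS fluorescence (Ex 480/Em 530) recorded about 180 s for agonist-induced calcium release, before a 10 nM TRH EC20 addition for potentiator mode.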
# D1 ag: Allosteric Agonists of the Human D1 Dopamine Receptor: qHTS; D(1A) dopamine receptor (Homo sapiens), P21728; HEK293 T-REx D1 cells, calcium flux, agonist mode; activation, % at 2 µM; 360,000 tested, 1% active; AID 504660, 2011; note: 0% is about no effect
#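 Inducible HEK293 T-REx D1 cells, force-coupled to calcium signalling, were plated at 4000 cells/well with tetracycline and held overnight at 30 C. After no-wash calcium dye loading, compound-evoked calcium rise over 180 s flagged agonists.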
# USP1-UAF1 inh: Inhibitors of USP1/UAF1: Primary Screen. Ubiquitin carboxyl-terminal hydrolase 1 (Homo sapiens), O94782. recombinant USP1/UAF1, Ub-Rhodamine cleavage fluorescence. Potency, µM (titrated, usually from 57.1 µM), inactives show at the top dose activity change, negative = inhibition, most hits filed as inhibitors. 390,000 tested, 0.23% active; active = well fitted inhibition curve with a large enough effect; note: potency is the fitted concentration of half-maximal effect; % is set by controls: 0 for no effect and ±100 for the full control effect; nearly all actives have a fitted effect of over 60% in size
# Target sequence (O94782 whole entry, looked up): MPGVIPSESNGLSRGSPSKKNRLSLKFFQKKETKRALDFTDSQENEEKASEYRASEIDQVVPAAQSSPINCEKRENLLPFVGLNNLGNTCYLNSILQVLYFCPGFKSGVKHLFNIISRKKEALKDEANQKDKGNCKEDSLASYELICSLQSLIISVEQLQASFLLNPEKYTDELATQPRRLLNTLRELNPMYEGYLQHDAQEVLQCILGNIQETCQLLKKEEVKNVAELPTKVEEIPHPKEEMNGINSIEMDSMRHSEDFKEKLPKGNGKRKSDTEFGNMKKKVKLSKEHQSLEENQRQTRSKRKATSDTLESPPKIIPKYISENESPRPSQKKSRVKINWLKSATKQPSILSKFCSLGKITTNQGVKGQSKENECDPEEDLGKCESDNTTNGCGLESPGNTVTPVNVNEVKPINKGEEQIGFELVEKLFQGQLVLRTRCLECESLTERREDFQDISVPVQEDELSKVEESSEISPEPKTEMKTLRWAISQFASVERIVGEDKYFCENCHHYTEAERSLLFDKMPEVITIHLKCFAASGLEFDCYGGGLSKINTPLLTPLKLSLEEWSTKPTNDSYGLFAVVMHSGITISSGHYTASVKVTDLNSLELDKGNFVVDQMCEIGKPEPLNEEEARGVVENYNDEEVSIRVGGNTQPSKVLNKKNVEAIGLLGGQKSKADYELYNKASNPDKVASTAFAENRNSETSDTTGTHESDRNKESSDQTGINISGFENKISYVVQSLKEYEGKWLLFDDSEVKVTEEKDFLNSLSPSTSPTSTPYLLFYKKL
#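 High-throughput fluorogenic screen: 1nM USP1/UAF1 complex, Ub-Rho substrate 150nM final, 50mM HEPES pH 7.8 with 0.5mM EDTA, 0.1 mg/ml BSA, 1mM TCEP and 0.01% Tween-20.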
# D1 PAM: Potentiators of Human D1 Dopamine Receptor: qHTS; D(1A) dopamine receptor (Homo sapiens), P21728; HEK293 TREx D1 cells, calcium flux, dopamine EC20 potentiation; potentiation, % at 10 µM; 360,000 tested, 0.036% active; AID 504651, 2011; in the data active = potentiation above about 30%; note: 0% is about no effect
# D1 antagonist: Antagonist of Human D 1 Dopamine Receptor: qHTS | activity change, negative = inhibition, % at 10 µM | 360,000 tested, 3.2% active | HEK293 TREx D1 cells, calcium flux, dopamine EC80; stronger effect = lower value | D(1A) dopamine receptor (Homo sapiens), P21728; in the data active = activity change below about -30%; note: % is set by controls: 0 for no effect and ±100 for the full control effect
#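 Cells carrying a force-coupled, tetracycline-inducible human D1 receptor report calcium flux. Each well gets a 10 s baseline, compound with 180 s monitoring, then an EC80 dopamine stimulus with a second 180 s kinetic read.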
# The depositor's hits bear a star; . = not tested or not shown. The list is not random: actives were taken first. Their share in the collection is about 4.4%. Cut-off read from the data, not from the text of the source, unless noted: active = activation above about 30%; inactive = the rest.
SMILES,TRHR PAM,TRHR agonist,D1 ag,USP1-UAF1 inh,D1 PAM,D1 antagonist
CN1CCN(S(=O)(=O)c2cccc(S(=O)(=O)c3ccc(Cl)c(Cl)c3)c2)CC1,-14,0,7,-11%,-5,-53*
CCC(Sc1nc2ccccc2c2nc(CCc3c(C)n[nH]c3C)nn12)C(=O)Nc1ccc(F)cc1 (configuration not stated),4,0,9,-25%,0,53
Cn1c(=O)[nH]c(=O)c2c1nc1n2CCN1c1ccccc1,7,-1,0,-12%,-2,12
CC1CCN(S(=O)(=O)c2cccc(S(=O)(=O)N3CCOCC3)c2)CC1,5,0,7,0%,-3,-1
CC(C)c1ccc(NS(=O)(=O)c2ccc3c(c2)NC(=O)CO3)cc1,3,0,8,-26%,8,5
Cc1ccc(S(=O)(=O)CCC(=O)N(C)C2CCCCC2)cc1,5,0,0,-5%,-3,-42*
O=C(O)c1nn(Cc2nc3ccccc3o2)c(=O)c2ccccc12,2,-2,3,-1%,.,-77*
O=C(CNC(c1ccccc1)c1ccccc1)Nc1c(F)cccc1F,-3,-1,0,-17%,-4,-38*
Cc1ccccc1NC(=O)CSC1=Nc2ccccc2C2=NC(Cc3ccccc3)C(=O)N12 (configuration not stated),2,-1,-1,-23%,0,8
CCN1CCN(C(c2ccc(SC)cc2)c2c(O)cc(C)n(CCOC)c2=O)CC1 (configuration not stated),2,0,-1,-13%,-4,6
O=c1c2cc(-c3ccccc3)sc2ncn1/N=C/c1ccco1,6,0,1,-29%,-5,-33*
Cc1ccccc1CN1CCc2nc(Nc3ccc4c(c3)OCCO4)ncc2C1,2,2,2,-26%,3,-1
CC1(C)Cc2cccc(OCC(=O)NCc3ccccc3F)c2O1,-1,0,3,-27%,0,-35*
COc1cc(C(=O)CC2(O)C(=O)N(Cc3ccccc3Cl)c3ccccc32)cc(OC)c1OC (configuration not stated),0,-1,2,-11%,-1,-7
O=C(c1ccc(F)cc1)C1CCN(C(=O)Nc2ccc(F)cc2)CC1,-3,0,6,-8%,-10,-30*
O=C(O)c1ccc(NC2=C(n3nnc4ccccc43)C(=O)c3ccccc3C2=O)cc1,-7,0,0,16µM*,-6,-13
CCOc1ccc(C2C(C(N)=O)=C(C)Nc3nc(SCc4ccccc4)nn32)cc1 (configuration not stated),10,1,1,-12%,0,14
COc1ccc(NC(=O)Nc2ccc3c(c2)N(C)C(=O)CS3)cc1Cl,-6,0,13,-14%,-7,-33*
Cc1cc(C)cc(OCCOCCn2c(-c3ccc(Cl)cc3)nc3ccccc3c2=O)c1,0,0,5,-8%,-2,-2
Cc1cccc(C)c1OCc1nnc(SCC(=O)Nc2ccc(N3CCOCC3)cc2)o1,3,1,41*,-15%,.,9
